Test results published in PubChem BioAssay AID624465 (National Center for Advancing Translational Sciences (NCATS), 2012).
The whole screen tested about 360,000 compounds, of which about 300 (0.083%) were called active. This excerpt belongs to a sample that is enriched for actives. Values without a mark were called inactive. Cut-off read from the data, not from the text of the source: active = activation above about 40%; inconclusive = between about 15% and that limit; inactive = weaker than that.

Each molecule was assayed against D(2) dopamine receptor (Homo sapiens) (UniProt P14416) (assay: Beta-Arrestin HTS for Positive Allosteric Modulators of the Human D2 Dopamine Receptor: Agonists). Conditions: DiscoveRx PathHunter D2 beta-arrestin, luminescence, 90 min; stronger effect = higher value; 100% = 57 uM dopamine signal.
Sequence of D(2) dopamine receptor (Homo sapiens) (P14416 whole entry, looked up): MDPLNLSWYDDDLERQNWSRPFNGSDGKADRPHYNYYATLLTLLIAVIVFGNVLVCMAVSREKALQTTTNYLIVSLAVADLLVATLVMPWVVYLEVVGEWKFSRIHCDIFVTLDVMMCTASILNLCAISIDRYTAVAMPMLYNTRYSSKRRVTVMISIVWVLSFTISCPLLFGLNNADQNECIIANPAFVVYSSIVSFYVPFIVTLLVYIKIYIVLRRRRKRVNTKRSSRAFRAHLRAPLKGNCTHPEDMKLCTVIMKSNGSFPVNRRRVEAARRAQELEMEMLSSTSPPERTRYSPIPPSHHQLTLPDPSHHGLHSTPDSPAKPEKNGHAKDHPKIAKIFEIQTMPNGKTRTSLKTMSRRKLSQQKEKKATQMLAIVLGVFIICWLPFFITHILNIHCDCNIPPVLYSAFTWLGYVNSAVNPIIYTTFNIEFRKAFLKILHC
Description: There is great interest in identifying small molecule ligands for G-protein coupled receptors (GPCRs) as nearly 50% of all FDA-approved drugs target these important receptor proteins. […] Amongst the dopamine receptors (DARs), the D2 is arguably one of the most validated drug targets in neurology and psychiatry. For instance, all receptor-based antiparkinsonian drugs primarily work via stimulating the D2 DAR, whereas all FDA-approved antipsychotic agents are antagonists of this receptor. The D2 DAR is also therapeutically targeted in other disorders such as restless legs syndrome, tardive dyskinesia, Tourette's syndrome, and hyperprolactinemia.
To this end, a miniaturized qHTS screen was developed to be screened against the Molecular Libraries Small Molecule Repository (MLSMR). This assay seeks to identify agonists against the D2 DAR.
NIH Molecular Libraries Probe Production Network [MLPCN]
NIH Chemical Genomics Center [NCGC]
PI Name: David Sibley, National Institutes of Neurological Disorders and Stroke
DiscoveRx D2 cells were thawed from frozen stock and seeded at 2,100 cells/ 3 uL/well media (DiscoveRx Plating Reagent 2) with MultiDrop Combi dispenser (Thermo Scientific, Logan, UT) onto white tissue culture treated 1536-well Aurora plates (Brooks Automation, Chelmsford, MA) and allowed to attach overnight at 37 deg C, 5% CO2. Next, 23 nL/well of compound solutions in DMSO were added with a pintool transfer (Kalypsis, San Diego, CA). As the positive control, 1 uL/well dopamine (EC100, 57 uM final concentration) diluted in buffer (HBSS + 10 mM HEPES + SMB + 0.1% Tween-20) was dispensed to 1 column of each plate. The rest of the plate was dispensed with buffer only, 1 uL/well as well. The cells were stimulated by compounds or dopamine control for 90 minutes at 37 deg C, 5% CO2, after which 1.5 ul/well of DiscoveRx detection reagent was added with BioRAPTR FRD dispenser. The detection reagent was prepared by mixing of Galacton Star Substrate, Emerald II solution and PathHunter buffer (supplied by the assay kit) together at 1:5:19 proportion accordingly just prior to dispensing. The plates were incubated at ambient temperature for 1 hour and then the luminescent signal was read on ViewLux plate reader (PerkinElmer, Waltham, MA).
Work on `COc1ccc(N(CC(=O)Nc2cc(OC)cc(OC)c2)S(=O)(=O)c2c(C)n[nH]c2C)cc1` yielded an activation of -3.11%.
With `CC(=O)Nc1ccc(CNc2nc(NCCN(C)C)nc3cc(-c4ccccc4)sc23)cc1` the activation was -1.9%.
In the case of `CC(=O)NN=C(C)c1ccc(NC(=O)C2CC2)cc1`, the activation was -2.2%.
For `CO/N=C/c1cn(-c2ccc(Cl)cc2)nn1`, the activation was -5.2%.
Molecule `CCOC(=O)C(CCOc1cccc(CC)c1)C(=O)OCC` has an activation of -1.01%.
With `CCOC1=C2CN(S(=O)(=O)c3ccc(C)cc3)[C@H](c3cccs3)C[C@H]2[C@H]2C(=O)N(c3ccccc3)C(=O)[C@H]2C1` the activation was -3.55%.
`CC1(C(=O)Nc2ccccc2Br)CCN1C(=O)CC1CC1` (configuration not stated) gave an activation of -0.948%.
Molecule `Cc1cc(C)cc(N(CC(=O)N2CC=C(c3ccccc3)CC2)S(=O)(=O)c2c(C)noc2C)c1` has an activation of 0.128%.
In the case of `Cc1cccc2nc(CNc3ccc(F)cc3)cn12`, the activation was -2.67%.
With `O=[N+]([O-])c1ccc(CN2CC(N3CC=CC3)CS2(=O)=O)cc1` (configuration not stated) the activation was -1.85%.
`CNC(=O)c1csc(Cc2c(Cl)sc3ccc(Cl)cc23)n1` gave an activation of 4.37%.
Work on `CCN1CCN(C(=O)/C=C\C(=O)O)CC1` yielded an activation of -0.987%.
`CC1=C(C(=O)Nc2cccc(C(=O)NCC(C)c3ccccc3)c2)SCCO1` (configuration not stated) showed an activation of 2.99%.
`Cc1ccc(C(=O)O/N=C(\N)c2ccccn2)cc1Cl` showed an activation of 5.09%.
In the case of `COc1cc(C(=O)Nc2cc(C(F)(F)F)ccc2N2CCOCC2)ccc1O`, the activation was -0.449%.
For `O=C(CSc1nc2cccc(F)c2c(=O)n1-c1ccccc1)Nc1ccc2c(c1)CCC2`, the activation was 0.472%.
`CCCNC(=O)c1cc(C2CCCCN2C(=O)OC)on1` (configuration not stated) gave an activation of -5.6%.
`CCCCN1C(=O)C(=O)N(CC(=O)Nc2cccc(C(C)=O)c2)C1=O` was tested, and the activation was -3.6%.
`COc1ccccc1CCNC(=O)CN1C(=O)NC2(CCCC2)C1=O` gave an activation of -3.81%.
Molecule `CCCCNC(=O)c1nc(C2CCN(S(=O)(=O)c3ccc(F)c(F)c3)CC2)oc1-c1cccc(C(F)(F)F)c1` has an activation of -1.93%.
`O=C(CS(=O)(=O)c1cn(Cc2ccc(Cl)cc2)c2ccccc12)N1CCOCC1` was tested, and the activation was -7.71%.
With `O=C(Nc1ccccc1N1CCOCC1)c1ccc(OCc2cscn2)cc1` the activation was 9.98%.
`CCOC(=O)C(NS(=O)(=O)c1ccc(C)cc1)(C(F)(F)F)P(=O)(OCC(C)C)OCC(C)C` (configuration not stated) showed an activation of -3.61%.
`O=C(NNS(=O)(=O)c1ccc(F)cc1)C1CCCCC1` gave an activation of -2.79%.
With `CCS(=O)(=O)N1CCC(N2CCN(c3ccccc3)CC2)CC1` the activation was 45.9% (active).
With `CCOc1ccc(Oc2nc(C)cc(OC)n2)nn1` the activation was -3.16%.
Molecule `Cc1ccc(CN2CCN(/N=C/c3cccnc3)CC2)c(C)c1` has an activation of -1.75%.
With `CCOc1ccc(CC(=O)NCCS(=O)(=O)N2CCN(c3ccccc3)CC2)cc1` the activation was 0.195%.
`COc1cc(NC(=O)C2CCN(c3cnccn3)CC2)cc(OC)c1` showed an activation of -4.96%.
In the case of `O=C(O)C1CCN1C1CCCCC1` (configuration not stated), the activation was -0.715%.
For `COc1ccc(C(=O)O/N=C(\N)c2ccccn2)cc1[N+](=O)[O-]`, the activation was 42.1% (active).
In the case of `C/C(=N\Nc1cccc(C(=O)O)c1)c1ccc2c(c1)Nc1ccccc1S2`, the activation was 41.5% (active).
`CON(C)S(=O)(=O)c1ccc2c(c1)NC(=O)C1CCCN21` (configuration not stated) gave an activation of -0.103%.
`COc1ccc(-c2ccc3[nH]c4c(c3c2)CCN2C[C@H]3[C@H](C)ON(C)[C@H]3C[C@@H]42)cc1` was tested, and the activation was -8.14%.
Work on `CN1OC[C@@H]2CN(C(=O)c3cccnc3)[C@H](c3ccc(N4CCCCC4)cc3)C[C@@H]21` yielded an activation of -5.55%.
`OCCN1CCN(c2ncnc3c2ncn3[C@H]2CN(Cc3ccco3)C[C@@H](CO)O2)CC1` was tested, and the activation was 2.19%.
`Cc1nn(-c2ccccc2)c2c1c(C)c(CCC(=O)NCC1CCCO1)c(=O)n2C` (configuration not stated) showed an activation of -0.567%.
